# Experimental data: PMC7862700, “An all-to-all approach to the identification of sequence-specific readers for epigenetic DNA modifications on cytosine”
# What was measured:
# Test in all cases: DAPPL (digital affinity profiling via proximity ligation, sequencing); 10 mM Tris-HCl pH 7.5, 50 mM NaCl, 1 mM DTT, 4% glycerol, room temperature, 30 min; GST-TFs on glutathione beads, 16-mer random dsDNA library, 0.1% formaldehyde crosslink after washing; high values mean tight binding
# FLI1 = target: T1, FLI1 (Homo sapiens, UniProt Q01543 1-452); conditions: protein: recombinant; tags: N-terminal GST; dsDNA, one strand shown
# T1 sequence: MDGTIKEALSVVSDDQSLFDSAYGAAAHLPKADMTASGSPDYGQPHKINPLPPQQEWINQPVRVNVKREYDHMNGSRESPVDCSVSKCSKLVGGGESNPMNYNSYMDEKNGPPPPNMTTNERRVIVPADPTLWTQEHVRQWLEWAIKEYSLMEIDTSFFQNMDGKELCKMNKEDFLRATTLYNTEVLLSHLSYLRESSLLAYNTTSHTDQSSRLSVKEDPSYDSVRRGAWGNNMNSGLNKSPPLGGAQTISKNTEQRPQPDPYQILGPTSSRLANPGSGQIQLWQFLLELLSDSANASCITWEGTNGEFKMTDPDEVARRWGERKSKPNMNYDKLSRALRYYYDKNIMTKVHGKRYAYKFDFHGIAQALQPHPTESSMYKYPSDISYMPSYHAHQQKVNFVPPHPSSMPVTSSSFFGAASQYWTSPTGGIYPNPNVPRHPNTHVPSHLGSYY
# In short: (§1)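 In yeast, human transcription factors were expressed with a GST fusion, then pulled down on glutathione beads and given DNA barcodes. Pooled with a tag-only sample, they were exposed to 200 nmole of a 16-mer random double-stranded DNA library (Tris/NaCl/DTT/glycerol buffer, room temperature, 30 min), washed, crosslinked with 0.1% formaldehyde, proximity-ligated using BsaI/T4 ligase for 1 h at 37 °C, PCR-amplified and read on an Illumina NextSeq500. Each hexamer's frequency of reads for a factor, divided by the matching frequency for the tag-only sample, gives the binding signal.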
# ELK1 = target: T2, ELK1 (Homo sapiens, UniProt P19419 1-428); conditions: protein: recombinant; tags: N-terminal GST; dsDNA, one strand shown
# T2 sequence: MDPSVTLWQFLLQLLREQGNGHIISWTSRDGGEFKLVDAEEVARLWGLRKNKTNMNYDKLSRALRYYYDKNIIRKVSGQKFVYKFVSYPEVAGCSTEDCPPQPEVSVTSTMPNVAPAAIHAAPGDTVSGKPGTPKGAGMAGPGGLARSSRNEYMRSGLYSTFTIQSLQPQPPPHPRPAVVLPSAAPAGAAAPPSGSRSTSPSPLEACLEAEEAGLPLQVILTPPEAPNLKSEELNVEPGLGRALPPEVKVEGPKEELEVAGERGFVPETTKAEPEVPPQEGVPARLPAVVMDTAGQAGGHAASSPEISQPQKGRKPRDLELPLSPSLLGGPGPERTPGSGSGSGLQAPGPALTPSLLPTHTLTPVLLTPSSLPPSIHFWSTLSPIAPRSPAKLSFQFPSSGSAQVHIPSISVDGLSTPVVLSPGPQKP
# In short: as §1
# GABPA = target: T3, GABPA (Homo sapiens, UniProt Q06546 1-454); conditions: protein: recombinant; tags: N-terminal GST; dsDNA, one strand shown
# T3 sequence: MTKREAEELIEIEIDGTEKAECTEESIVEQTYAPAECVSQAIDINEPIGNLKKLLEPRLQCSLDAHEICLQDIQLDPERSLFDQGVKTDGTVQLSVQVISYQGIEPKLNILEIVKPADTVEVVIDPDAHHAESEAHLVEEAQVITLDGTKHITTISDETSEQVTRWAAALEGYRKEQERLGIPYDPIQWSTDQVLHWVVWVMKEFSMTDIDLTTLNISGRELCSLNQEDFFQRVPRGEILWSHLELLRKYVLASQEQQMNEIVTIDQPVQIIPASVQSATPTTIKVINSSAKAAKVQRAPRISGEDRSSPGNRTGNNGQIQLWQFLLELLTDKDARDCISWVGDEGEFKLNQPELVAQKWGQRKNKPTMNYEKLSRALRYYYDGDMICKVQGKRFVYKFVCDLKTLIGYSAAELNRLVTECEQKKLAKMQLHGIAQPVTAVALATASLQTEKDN
# In short: as §1
# ERG = target: T4, ERG (Homo sapiens, UniProt P11308 1-479); conditions: protein: recombinant; tags: N-terminal GST; dsDNA, one strand shown
# T4 sequence: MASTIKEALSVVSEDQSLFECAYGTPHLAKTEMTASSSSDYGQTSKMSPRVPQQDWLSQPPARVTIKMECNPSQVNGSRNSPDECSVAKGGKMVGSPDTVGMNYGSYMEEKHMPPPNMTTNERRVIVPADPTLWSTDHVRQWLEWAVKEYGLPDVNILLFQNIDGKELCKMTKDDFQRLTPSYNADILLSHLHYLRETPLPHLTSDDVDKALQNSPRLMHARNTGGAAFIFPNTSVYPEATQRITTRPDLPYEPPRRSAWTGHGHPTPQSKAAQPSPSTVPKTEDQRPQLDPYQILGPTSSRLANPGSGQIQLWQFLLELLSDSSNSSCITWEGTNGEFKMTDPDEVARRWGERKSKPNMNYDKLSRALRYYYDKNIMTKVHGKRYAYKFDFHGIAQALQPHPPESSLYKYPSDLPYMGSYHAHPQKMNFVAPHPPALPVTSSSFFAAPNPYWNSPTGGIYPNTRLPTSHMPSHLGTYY
# In short: as §1
# ELF1 = ELF1 (Homo sapiens, UniProt P32519 1-619); conditions: protein: recombinant; tags: N-terminal GST; dsDNA, one strand shown
# ELF1, sequence (P32519 whole entry): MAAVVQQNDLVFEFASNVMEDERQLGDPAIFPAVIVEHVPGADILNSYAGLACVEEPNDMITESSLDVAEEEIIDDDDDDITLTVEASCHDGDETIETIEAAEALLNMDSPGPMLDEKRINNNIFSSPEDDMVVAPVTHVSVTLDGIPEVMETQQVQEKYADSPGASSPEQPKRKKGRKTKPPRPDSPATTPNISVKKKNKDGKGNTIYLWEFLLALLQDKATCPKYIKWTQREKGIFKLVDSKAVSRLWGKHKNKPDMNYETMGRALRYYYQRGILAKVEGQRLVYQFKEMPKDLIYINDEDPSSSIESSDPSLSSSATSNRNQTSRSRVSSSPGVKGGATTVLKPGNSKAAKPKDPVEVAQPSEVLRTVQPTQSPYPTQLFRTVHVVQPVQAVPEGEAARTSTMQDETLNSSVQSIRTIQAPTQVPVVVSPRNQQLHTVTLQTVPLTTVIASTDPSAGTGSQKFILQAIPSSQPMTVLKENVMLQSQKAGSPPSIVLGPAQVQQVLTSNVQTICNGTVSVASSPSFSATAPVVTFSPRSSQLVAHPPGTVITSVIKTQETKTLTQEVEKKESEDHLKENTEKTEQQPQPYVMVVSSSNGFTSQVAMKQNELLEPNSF
# In short: as §1
# EHF = target: T5, EHF (Homo sapiens, UniProt Q9NZC4 1-300); conditions: protein: recombinant; tags: N-terminal GST; dsDNA, one strand shown
# T5 sequence: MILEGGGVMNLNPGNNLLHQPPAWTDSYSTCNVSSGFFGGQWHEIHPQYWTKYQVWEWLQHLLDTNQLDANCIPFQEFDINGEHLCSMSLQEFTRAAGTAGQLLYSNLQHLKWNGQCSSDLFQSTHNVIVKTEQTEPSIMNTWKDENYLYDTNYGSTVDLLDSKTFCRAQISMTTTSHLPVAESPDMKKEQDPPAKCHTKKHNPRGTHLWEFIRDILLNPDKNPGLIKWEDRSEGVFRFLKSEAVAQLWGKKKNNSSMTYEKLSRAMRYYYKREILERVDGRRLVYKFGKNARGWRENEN
# In short: as §1
# SPI1 = SPI1 (Homo sapiens, UniProt P17947 1-270); conditions: protein: recombinant; tags: N-terminal GST; dsDNA, one strand shown
# In short: as §1
# SPIB = SPIB (Homo sapiens, UniProt Q01892 1-262); conditions: protein: recombinant; tags: N-terminal GST; dsDNA, one strand shown
# SPIB, sequence (Q01892 whole entry): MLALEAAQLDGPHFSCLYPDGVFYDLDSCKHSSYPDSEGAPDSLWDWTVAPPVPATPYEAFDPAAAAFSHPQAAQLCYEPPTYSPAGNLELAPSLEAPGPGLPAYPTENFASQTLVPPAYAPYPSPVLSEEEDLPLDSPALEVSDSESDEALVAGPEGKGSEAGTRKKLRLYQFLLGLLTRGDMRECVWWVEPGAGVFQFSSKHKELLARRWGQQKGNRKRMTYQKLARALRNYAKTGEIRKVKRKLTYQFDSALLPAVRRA
# In short: as §1
# ELK3 = target: T6, ELK3 (Homo sapiens, UniProt P41970 1-407); conditions: protein: recombinant; tags: N-terminal GST; dsDNA, one strand shown
# T6 sequence: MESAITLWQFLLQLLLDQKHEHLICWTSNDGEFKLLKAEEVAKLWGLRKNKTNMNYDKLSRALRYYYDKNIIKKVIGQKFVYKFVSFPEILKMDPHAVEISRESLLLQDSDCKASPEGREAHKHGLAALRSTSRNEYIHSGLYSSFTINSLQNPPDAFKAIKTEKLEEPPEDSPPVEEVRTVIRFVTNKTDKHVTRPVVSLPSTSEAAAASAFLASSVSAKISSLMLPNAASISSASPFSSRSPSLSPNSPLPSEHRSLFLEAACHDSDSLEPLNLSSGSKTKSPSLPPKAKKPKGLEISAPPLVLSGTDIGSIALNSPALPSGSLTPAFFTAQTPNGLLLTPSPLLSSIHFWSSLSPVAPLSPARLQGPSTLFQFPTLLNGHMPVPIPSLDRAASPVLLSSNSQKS
# In short: as §1
# FEV = target: T7, FEV (Homo sapiens, UniProt Q99581 1-238); conditions: protein: recombinant; tags: N-terminal GST; dsDNA, one strand shown
# T7 sequence: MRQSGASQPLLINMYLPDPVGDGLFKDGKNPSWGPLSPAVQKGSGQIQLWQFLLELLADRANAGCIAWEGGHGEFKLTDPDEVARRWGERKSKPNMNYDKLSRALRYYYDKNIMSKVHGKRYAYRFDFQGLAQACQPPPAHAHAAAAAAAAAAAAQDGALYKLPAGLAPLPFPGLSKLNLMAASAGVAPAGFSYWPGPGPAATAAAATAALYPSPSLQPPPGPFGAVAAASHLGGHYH
# In short: as §1
# ETV5 = ETV5 (Homo sapiens, UniProt P41161 1-510); conditions: protein: recombinant; tags: N-terminal GST; dsDNA, one strand shown
# ETV5, sequence (P41161 whole entry): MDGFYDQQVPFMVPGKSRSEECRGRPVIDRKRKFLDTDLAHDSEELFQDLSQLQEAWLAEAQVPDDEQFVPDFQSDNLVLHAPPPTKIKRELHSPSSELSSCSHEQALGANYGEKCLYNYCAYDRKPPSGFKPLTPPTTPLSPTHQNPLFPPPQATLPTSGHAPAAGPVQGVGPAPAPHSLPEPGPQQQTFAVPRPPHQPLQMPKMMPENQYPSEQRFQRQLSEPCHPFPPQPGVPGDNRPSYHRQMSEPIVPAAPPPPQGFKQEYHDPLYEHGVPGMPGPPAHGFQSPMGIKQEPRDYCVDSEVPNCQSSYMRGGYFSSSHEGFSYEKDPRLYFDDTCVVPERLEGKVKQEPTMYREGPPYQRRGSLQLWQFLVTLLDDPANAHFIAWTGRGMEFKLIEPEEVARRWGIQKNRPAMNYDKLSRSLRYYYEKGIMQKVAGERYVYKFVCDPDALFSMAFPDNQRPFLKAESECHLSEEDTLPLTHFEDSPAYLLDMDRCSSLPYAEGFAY
# In short: as §1
# HSF1 = HSF1 (Homo sapiens, UniProt Q00613 1-529); conditions: protein: recombinant; tags: N-terminal GST; chain copies: 3; dsDNA, one strand shown
# HSF1, sequence (Q00613 whole entry): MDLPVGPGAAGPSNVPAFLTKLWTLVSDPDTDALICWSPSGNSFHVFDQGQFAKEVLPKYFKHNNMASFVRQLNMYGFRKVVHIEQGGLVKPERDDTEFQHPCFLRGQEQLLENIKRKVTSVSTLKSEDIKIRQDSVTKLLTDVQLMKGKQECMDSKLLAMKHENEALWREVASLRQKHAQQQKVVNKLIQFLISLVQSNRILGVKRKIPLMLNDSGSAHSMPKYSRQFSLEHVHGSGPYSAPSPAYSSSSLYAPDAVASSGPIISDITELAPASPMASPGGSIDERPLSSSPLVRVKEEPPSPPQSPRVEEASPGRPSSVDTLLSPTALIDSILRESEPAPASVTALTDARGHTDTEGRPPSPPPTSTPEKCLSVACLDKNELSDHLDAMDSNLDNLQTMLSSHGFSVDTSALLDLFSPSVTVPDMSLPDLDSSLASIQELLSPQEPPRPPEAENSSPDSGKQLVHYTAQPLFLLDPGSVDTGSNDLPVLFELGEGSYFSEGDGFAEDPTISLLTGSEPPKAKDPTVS
# In short: as §1
# SPIC = target: T8, SPIC (Homo sapiens, UniProt Q8N5J4 1-248); conditions: protein: recombinant; tags: N-terminal GST; dsDNA, one strand shown
# T8 sequence: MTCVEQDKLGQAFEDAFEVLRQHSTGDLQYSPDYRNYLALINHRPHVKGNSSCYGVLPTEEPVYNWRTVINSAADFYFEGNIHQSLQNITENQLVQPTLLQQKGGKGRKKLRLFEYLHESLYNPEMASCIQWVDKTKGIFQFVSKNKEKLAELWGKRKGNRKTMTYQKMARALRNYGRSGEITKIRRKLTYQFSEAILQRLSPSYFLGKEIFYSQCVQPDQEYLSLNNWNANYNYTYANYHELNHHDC
# In short: as §1
# ELF4 = ELF4 (Homo sapiens, UniProt Q99607 1-663); conditions: protein: recombinant; tags: N-terminal GST; dsDNA, one strand shown
# ELF4, sequence (Q99607 whole entry): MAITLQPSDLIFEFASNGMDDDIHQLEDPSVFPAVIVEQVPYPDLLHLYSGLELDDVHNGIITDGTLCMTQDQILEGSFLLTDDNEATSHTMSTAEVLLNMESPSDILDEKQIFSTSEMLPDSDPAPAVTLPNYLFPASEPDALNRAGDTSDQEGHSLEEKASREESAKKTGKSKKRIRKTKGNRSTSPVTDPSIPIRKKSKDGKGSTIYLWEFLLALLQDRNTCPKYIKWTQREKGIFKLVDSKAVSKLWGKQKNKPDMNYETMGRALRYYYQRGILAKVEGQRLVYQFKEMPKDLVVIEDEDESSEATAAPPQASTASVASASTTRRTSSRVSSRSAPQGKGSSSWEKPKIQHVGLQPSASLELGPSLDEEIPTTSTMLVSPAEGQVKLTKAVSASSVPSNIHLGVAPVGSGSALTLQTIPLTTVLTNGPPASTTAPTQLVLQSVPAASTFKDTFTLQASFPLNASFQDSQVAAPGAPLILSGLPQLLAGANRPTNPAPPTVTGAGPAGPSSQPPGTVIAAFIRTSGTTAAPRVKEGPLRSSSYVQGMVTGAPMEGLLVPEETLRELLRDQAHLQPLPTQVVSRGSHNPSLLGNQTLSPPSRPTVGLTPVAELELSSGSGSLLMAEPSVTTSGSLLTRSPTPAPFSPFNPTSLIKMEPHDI
# In short: as §1
# ELK4 = target: T9, ELK4 (Homo sapiens, UniProt P28324-2 1-405); conditions: protein: recombinant; tags: N-terminal GST; dsDNA, one strand shown
# T9 sequence: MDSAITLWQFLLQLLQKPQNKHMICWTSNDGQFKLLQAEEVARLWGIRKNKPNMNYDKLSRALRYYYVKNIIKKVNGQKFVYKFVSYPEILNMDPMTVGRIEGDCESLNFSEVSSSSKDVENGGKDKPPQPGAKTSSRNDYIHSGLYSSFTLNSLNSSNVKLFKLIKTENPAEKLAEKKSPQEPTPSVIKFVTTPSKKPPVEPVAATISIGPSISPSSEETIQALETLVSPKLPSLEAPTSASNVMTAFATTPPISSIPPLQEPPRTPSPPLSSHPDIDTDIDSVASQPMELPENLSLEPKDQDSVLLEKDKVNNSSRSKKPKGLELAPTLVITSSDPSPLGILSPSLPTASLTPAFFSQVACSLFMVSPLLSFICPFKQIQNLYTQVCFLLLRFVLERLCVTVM
# In short: as §1
# ETV2 = target: T10, ETV2 (Homo sapiens, UniProt O00321 1-342); conditions: protein: recombinant; tags: N-terminal GST; dsDNA, one strand shown
# T10 sequence: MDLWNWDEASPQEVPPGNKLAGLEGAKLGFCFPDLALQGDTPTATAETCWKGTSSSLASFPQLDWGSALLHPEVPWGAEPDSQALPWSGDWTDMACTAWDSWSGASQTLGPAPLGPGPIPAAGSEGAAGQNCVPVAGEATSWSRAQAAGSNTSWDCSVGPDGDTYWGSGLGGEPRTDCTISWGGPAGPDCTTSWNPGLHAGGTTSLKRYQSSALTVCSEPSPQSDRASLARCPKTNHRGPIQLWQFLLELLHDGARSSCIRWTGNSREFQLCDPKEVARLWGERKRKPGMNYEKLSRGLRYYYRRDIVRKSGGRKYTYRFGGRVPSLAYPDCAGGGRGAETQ
# In short: as §1
# ELF3 = target: T11, ELF3 (Homo sapiens, UniProt P78545 1-371); conditions: protein: recombinant; tags: N-terminal GST; dsDNA, one strand shown
# T11 sequence: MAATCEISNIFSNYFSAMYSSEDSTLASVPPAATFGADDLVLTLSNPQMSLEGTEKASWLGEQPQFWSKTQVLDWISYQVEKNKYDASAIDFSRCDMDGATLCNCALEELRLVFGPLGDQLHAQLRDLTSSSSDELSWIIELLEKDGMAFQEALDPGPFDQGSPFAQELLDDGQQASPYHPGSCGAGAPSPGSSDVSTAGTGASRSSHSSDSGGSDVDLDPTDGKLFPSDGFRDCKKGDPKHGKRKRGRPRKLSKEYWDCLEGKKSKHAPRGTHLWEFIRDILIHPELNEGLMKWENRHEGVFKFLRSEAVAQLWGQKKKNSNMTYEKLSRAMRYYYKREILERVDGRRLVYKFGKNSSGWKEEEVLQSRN
# In short: as §1
# CRX = CRX (Homo sapiens, UniProt O43186 1-299); conditions: protein: recombinant; tags: N-terminal GST; dsDNA, one strand shown
# CRX, sequence (O43186 whole entry): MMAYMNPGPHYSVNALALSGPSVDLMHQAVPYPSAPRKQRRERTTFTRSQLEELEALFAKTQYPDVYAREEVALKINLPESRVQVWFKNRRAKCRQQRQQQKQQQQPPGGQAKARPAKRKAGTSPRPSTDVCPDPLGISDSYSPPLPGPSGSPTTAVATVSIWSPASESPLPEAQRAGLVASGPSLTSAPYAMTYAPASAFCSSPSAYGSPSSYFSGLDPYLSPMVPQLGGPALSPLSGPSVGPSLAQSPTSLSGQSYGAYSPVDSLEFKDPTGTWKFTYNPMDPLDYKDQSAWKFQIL
# In short: as §1
# ETV1 = ETV1 (Homo sapiens, UniProt P50549 1-477); conditions: protein: recombinant; tags: N-terminal GST; dsDNA, one strand shown
# ETV1, sequence (P50549 whole entry): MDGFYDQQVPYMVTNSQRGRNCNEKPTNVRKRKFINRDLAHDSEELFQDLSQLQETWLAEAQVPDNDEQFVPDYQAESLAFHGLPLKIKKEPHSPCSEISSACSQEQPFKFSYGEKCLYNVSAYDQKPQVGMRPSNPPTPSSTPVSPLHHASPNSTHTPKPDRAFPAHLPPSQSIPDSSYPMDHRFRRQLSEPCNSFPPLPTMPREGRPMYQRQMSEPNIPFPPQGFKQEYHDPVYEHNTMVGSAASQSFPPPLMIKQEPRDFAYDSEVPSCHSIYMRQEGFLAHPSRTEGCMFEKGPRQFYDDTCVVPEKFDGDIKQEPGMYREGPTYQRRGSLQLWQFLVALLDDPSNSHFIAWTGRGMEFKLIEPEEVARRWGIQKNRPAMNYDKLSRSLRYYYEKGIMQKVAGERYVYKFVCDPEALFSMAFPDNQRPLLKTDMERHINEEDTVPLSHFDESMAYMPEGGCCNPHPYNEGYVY
# In short: as §1
sequence,measurement,setting,value
AACTCG,binding signal,FLI1,"1.41 fold enrichment (6-mer frequency, TF over GST control)"
same,binding signal,ELK1,"1.33 fold enrichment (6-mer frequency, TF over GST control)"
same,binding signal,GABPA,"1.4 fold enrichment (6-mer frequency, TF over GST control)"
same,binding signal,ERG,"1.32 fold enrichment (6-mer frequency, TF over GST control)"
same,binding signal,ELF1,"1.39 fold enrichment (6-mer frequency, TF over GST control)"
same,binding signal,EHF,"1.28 fold enrichment (6-mer frequency, TF over GST control)"
same,binding signal,SPI1,"1.4 fold enrichment (6-mer frequency, TF over GST control)"
same,binding signal,SPIB,"1.37 fold enrichment (6-mer frequency, TF over GST control)"
same,binding signal,ELK3,"1.24 fold enrichment (6-mer frequency, TF over GST control)"
same,binding signal,FEV,"1.32 fold enrichment (6-mer frequency, TF over GST control)"
same,binding signal,ETV5,"1.29 fold enrichment (6-mer frequency, TF over GST control)"
same,binding signal,HSF1,"1.4 fold enrichment (6-mer frequency, TF over GST control)"
same,binding signal,SPIC,"1.58 fold enrichment (6-mer frequency, TF over GST control)"
same,binding signal,ELF4,"1.37 fold enrichment (6-mer frequency, TF over GST control)"
same,binding signal,ELK4,"1.29 fold enrichment (6-mer frequency, TF over GST control)"
same,binding signal,ETV2,"1.37 fold enrichment (6-mer frequency, TF over GST control)"
same,binding signal,ELF3,"1.29 fold enrichment (6-mer frequency, TF over GST control)"
same,binding signal,CRX,"1.3 fold enrichment (6-mer frequency, TF over GST control)"
same,binding signal,ETV1,"1.3 fold enrichment (6-mer frequency, TF over GST control)"
